This note sets out measurements from PubChem BioAssay AID540317 (National Center for Advancing Translational Sciences (NCATS), 2011).

SMILES strings stand for the structures. The whole screen tested about 390,000 compounds, of which about 2,200 (0.56%) were called active. About 3% were inconclusive and are not listed. Calls follow the shape of the dose curve; as a rule, active = well fitted inhibition curve with a large enough effect; inconclusive = small, poorly fitted or top-dose-only effect; inactive = no such curve, though single readings can be large or run the other way. The entries come from a sample that favours actives as a whole. A call without a number means that no potency is given here.
Potency is read from the fitted curve at half-maximal effect.

The target in this test is Chromobox protein homolog 1 (Homo sapiens) (UniProt P83916). Description: HTS for Inhibitors of HP1-beta Chromodomain Interactions with Methylated Histone Tails. Also: nearly all actives have a fitted effect of over 70% in size. Conditions: AlphaScreen HP1-beta / biotin-H3K9me3 peptide binding; series mostly up to 114 µM. The text has this: As our understanding of epigenetics expands, it is becoming clear that players in this field are potential targets for drug development. This area of epigenetic therapy has established applications for the treatment of cancer and neurological diseases. We have been involved in this field for a number of years and have performed high-throughput screens to identify the first small molecule inhibitors of protein methyltransferases. These methyltransferases target multiple substrates, and thus regulate many arms of an epigenetic pathway. The methylation of different substrates often generates docking sites for effector proteins that harbor binding domains (chromo, tudor, PHD, MBT and ANK repeats). It has been proposed that the binding sites generated for different proteins by these post-translational modifcations mediate downstream effects on chromatin. Consistent with this theory, di- and tri-methylation of histone H3K9 facilitates the binding of heterochromatin protein HP1. The HP1 protein harbors a chromodomain that is responsible for the methyl-dependent interaction between HP1 and lysine 9 of histone H3. HP1 was first described in flies as a heterochromatin associated protein that can regulate gene silencing. It harbors a chromodomain that binds H3K9me3. In addition, it harbors a chromoshadow domain that interacts with a large number of proteins that are involved in heterochromatin formation and gene repression. There are three highly related HP1 isoforms. All three variants are associated with pericentric heterochromatin and it is not clear whether they have specific or redundant functions. MPP8 is also involved in the repression of gene in euchromatic regions (unpublished data) and like HP1 its chromodomain binds H3K9me3. MPP8 harbors an ankyrin repeat region that is likely involved in binding and recruiting interacting proteins with transcriptional repressive function, much like the chromoshadow domain of HP1 does. We hypothesize that by inhibiting specific protein-protein interactions we will be able to develop compounds that block a single arm of an epigenetic pathway. The specificity attained by blocking a single protein-protein interaction will be far greater than that attained by blocking the enzyme that regulates one of many interactions. Low-affinity protein-protein interactions (Kd in the single- to double-digit micromolar range) such as those discussed here have been very difficult to assay by traditional techniques such as fluorescence polarization or fluorescence resonance energy transfer. We have developed a sensitive chemiluminescence-based assay (Quinn, et al. 2009), which serves as the starting point for this project. The following is a validation assay to identify lead compounds that can block methyl-dependent protein-protein interactions (specifically HP1-beta), which can be used as probes to analyze these methyl-driven interactions and perhaps even developed into targeted epigenetic therapies. NIH Chemical Genomics Center [NCGC] NIH Molecular Libraries Probe Centers Network [MLPCN] MLPCN Grant: DA031087 Assay Submitter (PI): Mark Bedford, University of Texas, Medical Anderson Cancer Center, TX
Chromobox protein homolog 1 (Homo sapiens), sequence (P83916 whole entry, looked up): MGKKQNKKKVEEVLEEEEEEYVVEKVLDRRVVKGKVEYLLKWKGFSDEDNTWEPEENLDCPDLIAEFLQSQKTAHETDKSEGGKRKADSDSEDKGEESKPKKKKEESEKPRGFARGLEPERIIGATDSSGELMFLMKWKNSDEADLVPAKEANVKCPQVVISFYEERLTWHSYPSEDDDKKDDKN
To each well, 2 uL of HP1-beta protein (final 50 nM) and 1 uL biotinylated histone peptide trimethylated at Lys9 [b-H3(1-18)K9me3] (final 50 nM) was added in 1x PBS buffer, pH 7.4, containing 0.01% Tween-20 using a nanoliter dispenser. Formation of a protein-peptide complex proceeded at room temperature for 30 min. A Kalypsys pin-tool was employed to transfer 23 nL of library compound solution in DMSO to each well. Aurintricarboxylic acid (ATA) was used as an intraplate control with a 12-point titration in duplicate. Following a 30 min incubation of the protein-peptide complex with compounds at room temperature, a mixture of 40 ug/mL each streptavidin-coated donor and nickel chelate acceptor AlphaScreen beads (final 10 ug/mL) was added in a 1 uL dispense for a final volume of 4 uL. […]
(In general: Bead proximity is the source of the signal in Alpha formats.)
`O=C(O)c1cc[c]([Sb](=[O])([OH])[OH])cc1[N+](=O)[O-]`: the Potency was 0.794 µM (active). `Nc1nc(NC(=O)/C=C/c2ccc(F)cc2)nn1-c1ccccc1`: the Potency entry is “inactive”. The entry for `O=c1[nH]c(=S)[nH]c(O)c1/C=C1\C=Nc2ccccc21` is “inactive”; for `COc1ccc(CNC(=O)c2cc3c(-c4ccccc4F)nn(C)c3s2)c(OC)c1` it is “inactive”. On to `C=CCOC(=O)c1ccccc1C(=O)OCC=C`, for which the Potency result was “inactive”. In the case of `CCOCCCNC(=O)c1c(NC(=O)c2nc(SC)ncc2Cl)sc2c1CCCC2`, the Potency result is “inactive”. Consider `CCOc1ccc(S(=O)(=O)NCc2ccc3c(c2)OCO3)cc1C`, for which the Potency entry was “inactive”. For the compound `CN(C(=O)CSc1nc2ccc(NC(=O)COc3ccccc3)cc2s1)c1ccccc1`, the Potency entry was “inactive”.

As for `c1ccc(CC2CCCCN2)cc1` (stereo not given), the Potency entry was “inactive”.

`COc1ccc(N2C(=O)/C(=C/c3ccco3)C(=O)NC2=S)cc1`: the Potency was 14.1 µM (active). Consider `COc1ccccc1CN1CCN(C(=O)Cc2ccccc2)CC1`, for which the Potency was 14.1 µM (active). For `O=C(c1ccccc1[N+](=O)[O-])N1CCC2(CC1)OCCO2`, the Potency result was “inactive”. Turning to `Cc1cc2n(n1)C(c1cc(C(C)(C)C)c(O)cc1O)Nc1ccccc1-2` (stereo not given), the Potency result is “inactive”. Take `Cc1ccsc1/C=N/NC(=O)Cc1cc(=O)[nH][nH]1`: the Potency entry is “inactive”. As for `COc1cccc(N2C(=O)NC(=O)/C(=C\c3ccc([N+](=O)[O-])s3)C2=O)c1`, the Potency was 31.6 µM (active). Turning to `CCOC(=O)CNC(=O)N1c2ccccc2Sc2ccccc21`, the Potency result was “inactive”. The result for `Brc1cc(Br)c(Oc2cc(Br)c(Br)cc2Br)cc1Br` reads “inactive”. Turning to `O=c1c2ccccc2ccc2ccc(P(=O)(O)O)cc12`, the Potency result is “inactive”.

Turning to `O=C(O)C1CSC(c2cccnc2)N1` (stereo not given), the Potency is 17.8 µM (active). Regarding `O=C(Cc1ccccc1[N+](=O)[O-])N1CCN(Cc2ccc3c(c2)OCO3)CC1`, the Potency result was “inactive”. In the case of `O=C(OCC(=O)c1cccs1)C1=COCCO1`, the Potency entry was “inactive”.

For the compound `CCc1ccccc1NC(=O)c1sc2nc3c(cc2c1N)CN(Cc1ccccc1)CC3`, the Potency entry is “inactive”. For `Cc1ccc2c(c1)C1CN(C)CCC1N2C(=O)c1ccccc1NS(=O)(=O)c1ccc(F)cc1C` (stereo not given), the Potency entry was “inactive”. Consider `c1ccc(CCNC2CCCCCC2)cc1`, for which the Potency result is “inactive”. The result for `COc1cc(Cl)ccc1Nc1ncc(C(=O)N2CCN(c3ccccc3OC)CC2)c2ccccc12` reads “inactive”; that for `C[C@H]1CN([C@@H](C)CO)C(=O)Cc2cc(NC(=O)Cc3ccccc3)ccc2O[C@H]1CN(C)S(=O)(=O)c1cccs1`, “inactive”; that for `O=C(COc1ccccc1Cl)Nc1ccc2nc(SCC(=O)N3CCCC3)sc2c1`, “inactive”. As to `CCn1cc2nc(SCc3ccccc3Cl)n(CCc3ccccc3)c(=O)c2n1`, the Potency result is “inactive”. With `CCc1ccc(C2C(C#N)=C(N)Oc3n[nH]c(CC(=O)OC)c32)cc1` (stereo not given), the Potency entry is “inactive”. For the compound `O=C(CSc1ccccc1)Nc1ccc(C(=O)Nc2cccc(O)c2)cc1`, the Potency result was “inactive”. `Cc1cc(C)c2c(c1)NP(=S)(c1ccccc1)N2` (stereo not given): the Potency is 50.1 µM (active).

Take `O=C(Cc1ccc(Cl)cc1)NCCN1CCN(C(=O)Cc2ccc(Cl)cc2)CC1`: the Potency result was “inactive”. As for `CCN(CC)c1ccc(C2C(C(N)=O)=C(C)Nc3nc(SCc4ccccc4)nn32)cc1` (stereo not given), the Potency entry was “inactive”. As to `O=C(Cc1ccccc1)N1CCN(C2CCCCCC2)CC1`, the Potency was 79.4 µM (active). The result for `CC(=O)c1ccc(OC(=O)N2CCOCC2)cc1` reads “inactive”.
